# Data published in PubChem BioAssay (NCI).
# This is part of a sample that, as a whole, favours compounds with a hit. Of some 79,000 tested, about 15% had one in any assay. Values without a mark were called inactive. Active and inactive are the calls of the source. Cut-off read from the data, not from the text of the source: active = growth inhibition above about 70%; inactive = the rest.
# Legend:
# [1] = NCI Yeast Anticancer Drug Screen. Data for the rad50 strain (AID 155);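 note: 0% = growth of vehicle-only cultures of the same strain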; conditions: S. cerevisiae rad50 strain growth inhibition, hits give high values
# Method in brief: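 A DNA repair-deficient yeast mutant serves as the test organism; compound-induced growth inhibition is calculated against vehicle-treated cells.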
# [2] = NCI Yeast Anticancer Drug Screen. Data for the mec2-1 strain (AID 157); conditions: S. cerevisiae mec2-1 strain, hits give high values
# Method in brief: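 Compounds were applied to mec2-1 yeast cells. Their growth was then compared with that of vehicle-treated cultures to give growth inhibition.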
# [3] = NCI Yeast Anticancer Drug Screen. Data for the sgs1 mgt1 strain (AID 161);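 note: 0% = growth of cultures given vehicle only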; conditions: S. cerevisiae sgs1 mgt1 strain, hits give high values
# Method in brief: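 Growth of a repair-deficient yeast mutant was monitored after compound treatment and expressed as inhibition relative to vehicle-treated cultures.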
# [4] = NCI Yeast Anticancer Drug Screen. Data for the cln2 rad14 strain (AID 165);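 note: 0% = growth equal to vehicle treated cultures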; conditions: S. cerevisiae cln2 rad14 strain, hits give high values
# Method in brief: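 Strain: cln2 rad14 yeast, altered in cell cycle control and DNA damage repair. Read-out: growth inhibition vs vehicle.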
# [5] = NCI Yeast Anticancer Drug Screen. Data for the bub3 strain (AID 167); conditions: S. cerevisiae bub3 mutant strain, hits give high values
# Method in brief: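 Inhibition values come from growth of compound-treated mutant yeast normalised to vehicle-treated controls.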
# [6] = NCI Yeast Anticancer Drug Screen. Data for the mlh1 rad18 strain (AID 175); conditions: S. cerevisiae mlh1 rad18 strain growth inhibition, hits give high values
# Method in brief: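 A repair-deficient yeast strain is exposed to test compound, and growth is scored relative to vehicle-treated controls.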
# [7] = at 5.0 µM (retest, dose inferred, filed as 0.5)
# [8] = at 50.0 µM (retest, dose inferred, filed as 5.0)
SMILES,"growth inhibition [1, 7]","growth inhibition [1, 8]",growth inhibition ([1]; at 50.0 µM),"growth inhibition [2, 7]","growth inhibition [2, 8]",growth inhibition ([2]; at 50.0 µM),"growth inhibition [3, 7]","growth inhibition [3, 8]",growth inhibition ([3]; at 50.0 µM),"growth inhibition [4, 7]","growth inhibition [4, 8]",growth inhibition ([4]; at 50.0 µM),"growth inhibition [5, 7]","growth inhibition [5, 8]",growth inhibition ([5]; at 50.0 µM),"growth inhibition [6, 7]","growth inhibition [6, 8]",growth inhibition ([6]; at 50.0 µM)
NNC(=O)c1c(SCc2ccccc2)nc2c3ccccc3ccn12,40%,93% (active),51.5%,22%,83% (active),35%,42%,90% (active),52.6%,24%,87% (active),38.8%,33%,69%,39.1%,33%,93% (active),81.3% (active)
COc1ccc(C(c2cc3c(cc2O)OCO3)N2CCOCC2)cc1OC (stereo not given),-2%,39%,77.5% (active),-5%,59%,86.5% (active),-2%,43%,96.5% (active),0%,12%,67.5%,-5%,41%,98% (active),-2%,35%,70.7% (active)
COc1ccc(N=N/N=c2\sc3cc(OC)ccc3n2C)cc1,7%,80% (active),29.4%,3%,46%,5.1%,-2%,22%,11.9%,-2%,63%,24.5%,-5%,36%,-3.4%,-6%,71% (active),46.8%
C=C(Cl)C(=NC(C)(C)C)Nc1ccccc1C,27%,53%,69.3%,20%,56%,74.9% (active),25%,61%,81.4% (active),29%,37%,66%,22%,60%,83.8% (active),30%,80% (active),40.1%
COc1ccc2c(c1)CCC1=C2C=C[P+]1(C)C,-4%,98% (active),99.5% (active),-5%,96% (active),99.7% (active),-1%,100% (active),99.7% (active),4%,71% (active),94.6% (active),-2%,97% (active),99.7% (active),-2%,99% (active),99.5% (active)
